Mito fusion yeast – inhibitors of mitochondrial division or activators of mitochondrial fusion. S. cerevisiae fusion-defective mutant growth rescue, CellTiterGlo 48 h. Potency, µM (series often up to 46.1 µM), most hits filed as activators. hit rate 0.23% among 320,000. AID 485298; also: nearly all actives have a fitted effect of over 45% in size
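S. cerevisiae fusion-defective temperature-sensitive mutants (e.g. fzo1-1, mgm1-5) grown 48 h at 37C in YPEG (ethanol/glycerol non-fermentable) medium with 23 nl compound per well; growth rescue read as CellTiterGlo luminescence.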
MCF10A rerep – induces DNA re-replication in MCF 10a normal breast cells | MCF 10A DNA re-replication, Hoechst nuclear intensity, 48 h | Potency, µM (series often up to 46.1 µM), actives largely listed as activators | hit rate 2.9% among 350,000; also: nearly all actives have a fitted effect of over 50% in size
AT treatment – potential ataxia-telangiectasia treatment | hit rate 0.19% among 320,000 | Potency, µM (highest dose often 57.5 µM), actives largely listed as activators | F2112 A-T fibroblasts, KAP-1 phosphorylation AlphaLISA; neocarzinostatin DNA damage 30 min before lysis | AID 485349; also: nearly all actives have a fitted effect of over 45% in size
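ATM-like activity read as KAP-1 phosphorylation via AlphaLISA donor/acceptor antibody pairs after lysis and 6 hr at 25C. Cells were ATM-null patient fibroblasts (F2112, hTERT), dosed 60 min, then exposed to the DSB inducer NCS for 30 min.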
SW480 rerep – DNA re-replication induction in SW480 cells; SW480 DNA re-replication, Hoechst DNA content imaging, 48 h; Potency, µM (top dose mostly 46.1 µM), actives largely listed as activators; hit rate 1.8% among 340,000; also: nearly all actives have a fitted effect of over 55% in size
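DNA re-replication was detected as more nuclei of elevated Hoechst intensity after 48 hr exposure to compound (23 nL pinned per well of 250 cells).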
a7 integrin act – integrin-mediated muscular dystrophy alleviation activation. alpha7betagal myoblasts, beta-gal FDG fluorescence, 48 h. Potency, µM (series often up to 38.3 µM), most hits filed as activators. hit rate 0.064% among 350,000. AID 624291; also: nearly all actives have a fitted effect of over 60% in size
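Alpha7betagal+/- myoblasts (passage 13) were plated 16-24 hr, then exposed to compounds (1:260 dilution of DMSO stock) for 48 hours at 37C. After MPER lysis, β-galactosidase reporter activity was read as FDG fluorescence (ex 480/em 540) after 30 minutes.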
Of the large screens only hits and unclear results are named; the others gave an inactive call. Shown are actives, neighbours in structure and some others; about 4.2% of the full set was active somewhere. Calls follow the shape of the dose curve; as a rule, active = well fitted activation curve with a large enough effect; inconclusive = small, poorly fitted or top-dose-only effect; inactive = no such curve, though single readings can be large or run the other way.

Cc1cc(C)c(C#N)c(SCc2nc3ccccc3c(=O)[nH]2)n1	MCF10A rerep 10µM, SW480 rerep inconclusive
Cc1ccc(-c2c(C#N)c(N)n3c(nc4ccccc43)c2C#N)cc1	MCF10A rerep 18µM, SW480 rerep 18µM
CN(C)CCCNC1=CC(=O)OC12CCCCC2	none
CC(=O)c1ccc(OCc2cc(C(=O)N3CCN(c4ccccc4)CC3C)no2)cc1 (stereo not given)	SW480 rerep inconclusive
COc1ccccc1NC(=O)COC(=O)Cn1c(C)csc1=O	none (no result: Mito fusion yeast, MCF10A rerep, AT treatment, SW480 rerep)
COc1ccc(-c2nn(C)c3sc(C(=O)NCCN(C)C)cc23)cc1OC	SW480 rerep inconclusive
O=C(C1COc2ccccc2O1)N1CCN(Cc2ccc(Br)cc2F)CC1 (stereo not given)	Mito fusion yeast 11.2µM
Cc1cccc(-c2nc(C#N)c(NCc3ccco3)o2)c1	Mito fusion yeast inconclusive
Cc1ccc(Sc2c([N+](=O)[O-])c(=O)n(C)c3ccccc23)cc1	MCF10A rerep 5.8µM, AT treatment inconclusive
Cc1ccc(NS(=O)(=O)c2ccc(C(=O)N3CCCC(C(F)(F)F)C3)cc2)cc1 (stereo not given)	SW480 rerep inconclusive
COc1ccc(Cl)cc1NC(=O)CN(C)CC(=O)N1CC(=O)Nc2ccccc21	MCF10A rerep inconclusive
O=C(CSCc1ccccc1)N1CCN(c2ccc(F)cc2)CC1	MCF10A rerep 26µM
CCc1ccccc1NC(=O)CC(c1ccc(OC)cc1)n1cccc1 (stereo not given)	MCF10A rerep inconclusive
NC(=O)C1CCN(C(=O)c2cc(-c3ccc(Cl)s3)nc3ccccc23)CC1	MCF10A rerep inconclusive, SW480 rerep 18µM (no result: Mito fusion yeast)
Cc1cc(C)cc(NC2=NC3(CCCCC3)N=C(N)N2)c1	MCF10A rerep 21µM, SW480 rerep inconclusive
O=C(CSCc1ccccc1)N1CCN(c2ccccc2)CC1	SW480 rerep inconclusive
COc1ccc(CN(C)CC(=O)Nc2sc3c(c2C#N)CCC3)cc1OC	MCF10A rerep inconclusive, SW480 rerep 11.6µM
COc1cc2c(c(OC)c1OC)-c1ccc(N(C)CC(OC)OC)c(=O)cc1[C@@H](NC(C)=O)CC2	MCF10A rerep 0.58µM, SW480 rerep 1.5µM
CN(C)c1ccc(/C=N/N(CCO)C2=NS(=O)(=O)c3ccccc32)cc1	none
CC1C(=O)N(Cc2cn(Cc3ccco3)nn2)CCS(=O)(=O)N1Cc1ccc(-c2ccc(F)nc2)cc1 (stereo not given)	none (no result: Mito fusion yeast, MCF10A rerep, AT treatment, SW480 rerep)
COc1ccc(NC(=O)CN2CCN(S(=O)(=O)c3ccc(Br)cc3)CC2)cc1	none (no result: MCF10A rerep, AT treatment, SW480 rerep, a7 integrin act)
O=C(Nc1cccc(Cl)c1)C1=Cc2cc(Cl)ccc2OC1	MCF10A rerep 13µM
CN[C@H]1CCc2cc(OC)c(OC)c(OC)c2-c2ccc(N(C)CC(OC)OC)c(=O)cc21	SW480 rerep inconclusive
Cc1ccc(C(=O)COC(=O)c2cn3ccccc3n2)cc1	MCF10A rerep 0.58µM
O=C(/C=C/c1ccco1)NC(=S)Nc1ccc(O)c(-c2nc3ccccc3s2)c1	MCF10A rerep 8.2µM, SW480 rerep inconclusive
CCOC(=O)CCc1ccc(NC(=O)/C=C/c2ccc([N+](=O)[O-])o2)cc1	MCF10A rerep 9.2µM, SW480 rerep 7.3µM (no result: Mito fusion yeast, AT treatment)
O=C(CN(c1cccc(C(F)(F)F)c1)S(=O)(=O)c1ccc(Cl)c([N+](=O)[O-])c1)NCc1ccccc1	MCF10A rerep 3.7µM, SW480 rerep 13µM
O=C(C[C@@H]1C/C=C/CC[C@H](Cc2ccc(F)cc2)C(=O)OC[C@@H](Cc2ccccc2)NC1=O)N[C@H](CO)Cc1ccccc1	MCF10A rerep 7.3µM, SW480 rerep inconclusive (no result: Mito fusion yeast)
CCOC1=C/C(=C/c2c(N)n3nc(-c4ccccc4)sc3nc2=O)C=CC1=O	MCF10A rerep 26µM
Cc1c(CCCl)c(Cl)n2c(nc3ccccc32)c1C#N	MCF10A rerep 2.9µM, SW480 rerep inconclusive (no result: Mito fusion yeast, AT treatment)
CC(NC(=O)CN(c1cccc(C(F)(F)F)c1)S(=O)(=O)c1ccc(Cl)c([N+](=O)[O-])c1)c1ccccc1 (stereo not given)	MCF10A rerep inconclusive, SW480 rerep inconclusive
CC(CCc1ccccc1)NC(=O)c1cc2sccc2n1C (stereo not given)	MCF10A rerep 15µM, SW480 rerep inconclusive
Cc1ccc(NC(=O)C2CCN(S(=O)(=O)c3ccc4ccccc4c3)CC2)nc1	none
COc1ccc(C(=O)c2ccc(N(C)C)cc2)c(OC)c1	MCF10A rerep 2.24µM, SW480 rerep 4.47µM, a7 integrin act inconclusive
COCC(C)N=C1NN=C(c2ccc(NC(C)=O)cc2)CS1 (stereo not given)	MCF10A rerep 5.8µM, SW480 rerep inconclusive
CCOC(=O)c1c(C)oc2ccc(OCC(=O)C(C)(C)C)cc12	none (no result: AT treatment)
O=C(O)CN1C(=O)/C(=C\c2cc(Br)ccc2OCc2ccccc2F)SC1=S	MCF10A rerep 18µM
COc1ccccc1CC1CC(=O)N(c2ccc([N+](=O)[O-])cc2)C1=O (stereo not given)	none (no result: Mito fusion yeast, MCF10A rerep, AT treatment, SW480 rerep)
CCN(C[C@H]1N[C@@](Cc2ccccc2)(C(=O)OC)[C@H]2C(=O)N(Cc3ccccc3)C(=O)[C@@H]12)C(=O)Nc1ccc(Cl)cc1	MCF10A rerep inconclusive, SW480 rerep 18.4µM (no result: Mito fusion yeast)
COc1ccc(C(NC(=O)c2c(F)c(F)c(F)c(F)c2F)c2ccccc2)cc1 (stereo not given)	MCF10A rerep 6.51µM, SW480 rerep inconclusive
O=C1/C(=C\c2cc(Br)cc(Br)c2O)SC(=S)N1Cc1ccccc1	MCF10A rerep 9.2µM
Cc1nc2sc(C(c3ccco3)N3CCN(c4ccccc4F)CC3)c(O)n2n1 (stereo not given)	MCF10A rerep 18µM
COc1cc(/C=C/C(=O)c2ccc([N+](=O)[O-])o2)ccc1O	MCF10A rerep inconclusive, SW480 rerep 0.058µM
CC1(C)CC(=O)C(C=Nc2ccc(C(=O)c3ccccc3)cc2N=CC2=C(O)CC(C)(C)CC2=O)=C(O)C1	MCF10A rerep 5.8µM, SW480 rerep inconclusive
Cn1c(=O)cc(OCCCC(=O)N2CCN(c3ccccc3)CC2)c2ccccc21	MCF10A rerep 9.2µM
Cc1cccc(OCc2nc(C#N)c(N3CCCC3)o2)c1	a7 integrin act 3.5µM
CN(c1ccccc1)c1ncnc2c1ncn2C	none (no result: Mito fusion yeast, AT treatment)
O=C(Nc1nc2ccccc2s1)c1cccc(S(=O)(=O)N2CCc3ccccc32)c1	none
C/C=C\C=C/C(=O)Nc1cccc(C2=NOC3(C2)C[C@@H](C(N)=O)N(C(=O)COc2ccc(Cl)cc2)C3)c1 (stereo not given in full)	AT treatment 3.2µM, SW480 rerep inconclusive
COc1ccccc1NC(=O)COc1ccc(/C=N/NC(=O)CSCc2cc(C)cc(C)c2)cc1	MCF10A rerep 18µM
COc1ccc(NC(=O)/C(Cl)=C(/Cl)S(=O)Cc2ccccc2)cn1 (stereo not given)	MCF10A rerep inconclusive, SW480 rerep inconclusive
Cc1c(C(=O)Nc2cccc(Cl)c2)oc2ccc(S(=O)(=O)N3CCC4(CC3)OCCO4)cc12	MCF10A rerep 5.8µM, SW480 rerep 3.7µM
CCOC(=O)CNC(=O)C1CCCN(c2ncccn2)C1 (stereo not given)	SW480 rerep 0.26µM
COc1ccccc1-c1ccc([C@@H]2C[C@H]3[C@H](CON3C)CN2C(=O)c2ccco2)cc1	none (no result: Mito fusion yeast, MCF10A rerep, AT treatment, SW480 rerep)
Cc1ccc[n+](C(C)C(=O)Nc2ccc(C)c(C)c2)c1 (stereo not given)	MCF10A rerep 0.231µM
CCN(CC)CCOCCn1c(C)ccc1C	SW480 rerep inconclusive (no result: Mito fusion yeast, AT treatment)
